Source: PubChem BioAssay (NCI)
This is part of a sample that, as a whole, favours compounds with a hit. Of some 79,000 tested, about 15% had one in any assay. Active and inactive are the calls of the source. Cut-off read from the data, not from the text of the source: active = growth inhibition above about 70%; inactive = the rest.

What was measured:
[1] = NCI Yeast Anticancer Drug Screen. Data for the rad52 strain (AID 147);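 note: 0% = growth of vehicle-treated control cultures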; details: S. cerevisiae rad52 mutant growth inhibition, active compounds read high
Procedure, shortened: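 Here a repair-compromised yeast strain receives each compound; its growth is then quantified and normalised to vehicle-only controls.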

[2] = NCI Yeast Anticancer Drug Screen. Data for the wt1 strain (AID 149);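 note: 0% = growth of vehicle-treated wt1 cultures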; details: S. cerevisiae wt1 strain (SPY 50644) growth inhibition, active compounds read high
Procedure, shortened: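 Readout: yeast growth inhibition, normalised to vehicle controls, in the wt1 strain exposed to test compounds.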

[3] = NCI Yeast Anticancer Drug Screen. Data for the rad50EPP+ strain (AID 151);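 note: 0% = growth of vehicle-treated control cultures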; details: S. cerevisiae rad50 mutant strain, active compounds read high
Procedure, shortened: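 Read-out is yeast growth inhibition relative to vehicle; cells used were the rad50EPP+ strain.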

[4] = NCI Yeast Anticancer Drug Screen. Data for the mgt1 strain (AID 153); details: S. cerevisiae mgt1 mutant growth inhibition, active compounds read high
Procedure, shortened: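 Measured: inhibition of mgt1 yeast growth by compound, normalized to vehicle-treated cultures.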

[5] = NCI Yeast Anticancer Drug Screen. Data for the rad50 strain (AID 155);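 note: 0% = growth of vehicle-only cultures of the same strain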; details: S. cerevisiae rad50 strain growth inhibition, active compounds read high
Procedure, shortened: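 Compounds were tested on a yeast strain with an engineered DNA damage repair alteration; the reported value is growth inhibition normalised to vehicle treatment.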

[6] = NCI Yeast Anticancer Drug Screen. Data for the mec2-1 strain (AID 157); details: S. cerevisiae mec2-1 strain, active compounds read high
Procedure, shortened: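 Using mec2-1 yeast: add compound, measure growth, express inhibition versus vehicle-treated cultures.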

[7] = NCI Yeast Anticancer Drug Screen. Data for the rad14 strain (AID 159);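 note: 0% = growth of vehicle-treated control cultures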; details: S. cerevisiae rad14 strain growth inhibition, active compounds read high
Procedure, shortened: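 Compound-treated yeast with a defined DNA-repair lesion; growth inhibition normalised to vehicle-treated cultures.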

[8] = NCI Yeast Anticancer Drug Screen. Data for the sgs1 mgt1 strain (AID 161);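 note: 0% = growth of cultures given vehicle only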; details: S. cerevisiae sgs1 mgt1 strain, active compounds read high
Procedure, shortened: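 This yeast growth screen uses a strain with defined DNA-repair lesions; compound-treated growth is compared with vehicle-treated growth.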

[9] = NCI Yeast Anticancer Drug Screen. Data for the CLN2oe strain (AID 163);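 note: 0% = growth of vehicle-only control cultures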; details: S. cerevisiae CLN2oe strain, active compounds read high
Procedure, shortened: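 Whole-cell yeast growth assay. A strain engineered for altered cell-cycle control received compound, and inhibition relative to vehicle-treated cultures was recorded.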

[10] = NCI Yeast Anticancer Drug Screen. Data for the cln2 rad14 strain (AID 165);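 note: 0% = growth equal to vehicle treated cultures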; details: S. cerevisiae cln2 rad14 strain, active compounds read high
Procedure, shortened: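 Yeast strain cln2 rad14, bearing defects in cell cycle control and DNA repair, serves as the test system; values reflect growth inhibition compared with vehicle.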

[11] = NCI Yeast Anticancer Drug Screen. Data for the bub3 strain (AID 167); details: S. cerevisiae bub3 mutant strain, active compounds read high
Procedure, shortened: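 Growth of a checkpoint-deficient yeast mutant is measured after compound exposure. Values represent inhibition relative to vehicle.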

[12] = NCI Yeast Anticancer Drug Screen. Data for the wt2 strain (AID 169);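 note: 0% = growth of vehicle-treated yeast cultures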; details: S. cerevisiae wt2 strain growth inhibition, active compounds read high
Procedure, shortened: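 Treated yeast vs. vehicle-treated yeast: growth inhibition determined.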

[13] = NCI Yeast Anticancer Drug Screen. Data for the mlh1 strain (AID 171);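 note: 0% = growth of vehicle-treated control cultures of the same strain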; details: S. cerevisiae mlh1 strain growth inhibition, active compounds read high
Procedure, shortened: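 A yeast strain with a defined genetic lesion serves as the test organism. Cultures receive compound or vehicle, and growth is measured.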

[14] = NCI Yeast Anticancer Drug Screen. Data for the sgs1 strain (AID 173);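 note: 0% = growth of vehicle-only control cultures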; details: S. cerevisiae sgs1 mutant, active compounds read high
Procedure, shortened: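 A genetically defined yeast mutant is incubated with the test compound, and its growth is compared to that of the same strain given vehicle.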

[15] = NCI Yeast Anticancer Drug Screen. Data for the mlh1 rad18 strain (AID 175); details: S. cerevisiae mlh1 rad18 strain growth inhibition, active compounds read high
Procedure, shortened: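 Steps: expose repair-defective yeast to compound; measure growth; express inhibition against vehicle-treated controls.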

[16] = NCI Yeast Anticancer Drug Screen. Data for the rad18 strain (AID 177); details: S. cerevisiae rad18 mutant growth inhibition, active compounds read high
Procedure, shortened: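 Measured value is growth inhibition of a yeast strain bearing a DNA repair alteration, referenced to vehicle-treated cells.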

[17] = at 5.0 µM (retest, dose inferred, filed as 0.5)
[18] = at 50.0 µM (retest, dose inferred, filed as 5.0)

Measured: growth inhibition

OC(COc1cccc2ccccc12)CN1CCOCC1 (stereo not drawn)
inactive: [1]; at 1.2 µM 15% | [1]; at 3.7 µM 32% | [1]; at 11.0 µM 44% | [1]; at 33.0 µM 51% | [1]; at 100.0 µM 50% | [2]; at 1.2 µM 13% | [2]; at 3.7 µM 23% | [2]; at 11.0 µM 30% | [2]; at 33.0 µM 31% | [2]; at 100.0 µM 30% | [3]; at 1.2 µM -5% | [3]; at 3.7 µM -6% | [3]; at 11.0 µM -9% | [3]; at 33.0 µM -9% | [3]; at 100.0 µM -3% | [4]; at 1.2 µM 8% | [4]; at 3.7 µM 26% | [4]; at 11.0 µM 42% | [4]; at 33.0 µM 52% | [4]; at 100.0 µM 55% | [5]; at 1.2 µM 11% | [5]; at 3.7 µM 19% | [5]; [17] 54% | [5]; at 11.0 µM 42% | [5]; at 33.0 µM 37% | [5]; at 100.0 µM 36% | [6]; at 1.2 µM 9% | [6]; at 3.7 µM 17% | [6]; [17] 24% | [6]; at 11.0 µM 23% | [6]; at 33.0 µM 27% | [6]; [18] 46% | [6]; at 50.0 µM 37% | [6]; at 100.0 µM 39% | [7]; at 1.2 µM 41% | [7]; at 3.7 µM 39% | [7]; at 11.0 µM 45% | [7]; at 33.0 µM 49% | [7]; at 100.0 µM 52% | [8]; [17] 43% | [8]; at 50.0 µM 46.5% | [9]; at 1.2 µM 21% | [9]; at 3.7 µM 48% | [9]; at 11.0 µM 61% | [9]; at 33.0 µM 69% | [10]; [17] 14% | [10]; [18] 59% | [11]; at 1.2 µM 8% | [11]; at 3.7 µM 25% | [11]; [17] 35% | [11]; at 11.0 µM 29% | [11]; at 33.0 µM 57% | [11]; [18] 60% | [11]; at 50.0 µM 49.1% | [11]; at 100.0 µM 47% | [12]; at 1.2 µM 17% | [12]; at 3.7 µM 27% | [12]; at 11.0 µM 32% | [12]; at 33.0 µM 39% | [12]; at 100.0 µM 35% | [13]; at 1.2 µM 11% | [13]; at 3.7 µM 21% | [13]; at 11.0 µM 33% | [13]; at 33.0 µM 18% | [13]; at 100.0 µM 37% | [14]; at 1.2 µM 29% | [14]; at 3.7 µM 49% | [14]; at 11.0 µM 61% | [14]; at 33.0 µM 59% | [14]; at 100.0 µM 56% | [15]; [17] 37% | [15]; [18] 49% | [15]; at 50.0 µM 37.3% | [16]; at 1.2 µM 32% | [16]; at 3.7 µM 39% | [16]; at 11.0 µM 55% | [16]; at 33.0 µM 64% | [16]; at 100.0 µM 51%
active: [5]; [18] 78% | [5]; at 50.0 µM 71.5% | [8]; [18] 71% | [9]; at 100.0 µM 72% | [10]; at 50.0 µM 73.5%

CCC[CH2][Ge]([CH2]CCC)([CH2]CCC)[O]C(=O)C(OC)c1ccccc1 (stereo not drawn)
active: [1]; at 100.0 µM 98% | [2]; at 100.0 µM 97% | [4]; at 100.0 µM 99% | [5]; at 100.0 µM 98%
inactive: [1]; at 1.2 µM 0% | [1]; at 3.7 µM 6% | [1]; at 11.0 µM 25% | [1]; at 33.0 µM 66% | [2]; at 1.2 µM -3% | [2]; at 3.7 µM -6% | [2]; at 11.0 µM -3% | [2]; at 33.0 µM 30% | [3]; at 1.2 µM -2% | [3]; at 3.7 µM 3% | [3]; at 11.0 µM 6% | [3]; at 33.0 µM 16% | [3]; at 100.0 µM 34% | [4]; at 1.2 µM -2% | [4]; at 3.7 µM -1% | [4]; at 11.0 µM 1% | [4]; at 33.0 µM 58% | [5]; at 1.2 µM 2% | [5]; at 3.7 µM 8% | [5]; [17] 60% | [5]; at 11.0 µM -2% | [5]; at 33.0 µM 64% | [5]; [18] 60% | [5]; at 50.0 µM 69.9% | [6]; at 1.2 µM -1% | [6]; at 3.7 µM -1%
